Measurements from PubChem BioAssay (NCI).
Compounds without any hit were thinned out: in the full panel of roughly 83,000, 20% have a hit.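 Single-dose data. Exposure time 48 hours. Values below 10 considered active.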 Active and inactive are the calls of the source.

Tests used:
Experiment in all cases: NCI-60 one-dose screen, 48 h (100 = growth as untreated, 0 = no growth, -100 = all killed)
SK-MEL-2 melanoma = conditions: 10 µM unless noted
EKVX NSCLC = conditions: 10 µM unless noted
SN12C renal = conditions: 10 µM unless noted
UO-31 renal = conditions: 10 µM unless noted
TK-10 renal = conditions: 10 µM unless noted
ACHN renal = conditions: 10 µM unless noted
CAKI-1 renal = conditions: 10 µM unless noted
A498 renal = conditions: 10 µM unless noted
CCRF-CEM leukemia = conditions: 10 µM unless noted
MOLT-4 leukemia = conditions: 10 µM unless noted
SR leukemia = conditions: 10 µM unless noted
RPMI-8226 leukemia = conditions: 10 µM
OVCAR-8 ovarian = conditions: 10 µM unless noted
OVCAR-5 ovarian = conditions: 10 µM unless noted
OVCAR-4 ovarian = conditions: 10 µM unless noted
SK-OV-3 ovarian = conditions: 10 µM
IGROV1 ovarian = conditions: 10 µM unless noted
OVCAR-3 ovarian = conditions: 10 µM unless noted
HS 578T breast = conditions: 10 µM unless noted
NCI/ADR-RES ovarian = conditions: 10 µM unless noted

Measured: growth

O=C1C(Cl)=C(NCCCN2CCOCC2)C(=O)c2ccccc21
inactive: SK-MEL-2 melanoma 104% | EKVX NSCLC 112% | SN12C renal 82.8% | UO-31 renal 61% | TK-10 renal 131% | ACHN renal 108% | CAKI-1 renal 102% | A498 renal 110% | CCRF-CEM leukemia 90.9% | MOLT-4 leukemia 88.4% | SR leukemia 39.2% | RPMI-8226 leukemia 78.3% | OVCAR-8 ovarian 96.1% | OVCAR-5 ovarian 111% | OVCAR-4 ovarian 77.1% | SK-OV-3 ovarian 102% | IGROV1 ovarian 56.4% | OVCAR-3 ovarian 96.4% | HS 578T breast 99.7% | NCI/ADR-RES ovarian 99.1%

COc1ccc(-c2nc3sc(C)cn3c2/C=C/C(=O)c2cc(OC)c(OC)c(OC)c2)cc1
inactive: SK-MEL-2 melanoma 63% | EKVX NSCLC 34% | SN12C renal 59.5% | UO-31 renal 31.6% | TK-10 renal 96.9% | ACHN renal 54.4% | CAKI-1 renal 76.7% | A498 renal 52.5% | CCRF-CEM leukemia 37.4% | MOLT-4 leukemia 12.2% | SR leukemia 48.5% | RPMI-8226 leukemia 31.5% | OVCAR-8 ovarian 35.7% | OVCAR-5 ovarian 113% | OVCAR-4 ovarian 47.8% | SK-OV-3 ovarian 66.4% | IGROV1 ovarian 67.1% | OVCAR-3 ovarian 41.7% | HS 578T breast 37.3% | NCI/ADR-RES ovarian 21.8%

COc1cc(C2CC(=O)Nc3c2ccc2ccccc32)cc(Br)c1OC (stereo not given)
inactive: EKVX NSCLC 38.9% | SN12C renal 50.2% | UO-31 renal 27.2% | TK-10 renal 34.4% | ACHN renal 45.9% | CAKI-1 renal 27.1% | MOLT-4 leukemia 10.6% | OVCAR-8 ovarian 27.7% | OVCAR-5 ovarian 45.1% | OVCAR-4 ovarian 41% | IGROV1 ovarian 32.4% | HS 578T breast 14%
active: SK-MEL-2 melanoma 8.51% | A498 renal 7.93% | CCRF-CEM leukemia -25.7% | SR leukemia -6.32% | RPMI-8226 leukemia -13.1% | SK-OV-3 ovarian 2.95% | OVCAR-3 ovarian -26.3% | NCI/ADR-RES ovarian -10.7%

O=S(=O)(OCCO)c1ccccc1
inactive: SK-MEL-2 melanoma 102% | EKVX NSCLC 103% | SN12C renal 96.2% | UO-31 renal 90.4% | TK-10 renal 100% | ACHN renal 104% | CAKI-1 renal 88.2% | A498 renal 110% | CCRF-CEM leukemia 61.8% | MOLT-4 leukemia 108% | SR leukemia 100% | RPMI-8226 leukemia 103% | OVCAR-8 ovarian 90.6% | OVCAR-5 ovarian 92% | OVCAR-4 ovarian 109% | SK-OV-3 ovarian 109% | IGROV1 ovarian 113% | OVCAR-3 ovarian 112% | HS 578T breast 108% | NCI/ADR-RES ovarian 102%

Cc1ccc(C)c2c1sc1nc3nc4sc5ccccc5n4c(=N)c3c(=O)n12
inactive: SK-MEL-2 melanoma 121% | EKVX NSCLC 95.7% | SN12C renal 105% | UO-31 renal 78.1% | TK-10 renal 162% | ACHN renal 99.1% | CAKI-1 renal 106% | A498 renal 69.1% | CCRF-CEM leukemia 81.1% | MOLT-4 leukemia 104% | SR leukemia 78.5% | RPMI-8226 leukemia 89.4% | OVCAR-8 ovarian 116% | OVCAR-5 ovarian 91.3% | OVCAR-4 ovarian 88% | SK-OV-3 ovarian 92.5% | IGROV1 ovarian 64.3% | OVCAR-3 ovarian 89.4% | HS 578T breast 94.8% | NCI/ADR-RES ovarian 97.6%

COc1cc(C(=O)N(C(C)C)C2CCCCC2)cc(OC)c1OC
inactive: SK-MEL-2 melanoma 98.5% | EKVX NSCLC 144% | SN12C renal 96.3% | UO-31 renal 89% | TK-10 renal 94% | ACHN renal 103% | CAKI-1 renal 86.6% | A498 renal 102% | CCRF-CEM leukemia 94.8% | MOLT-4 leukemia 97.1% | SR leukemia 99.5% | RPMI-8226 leukemia 88.5% | OVCAR-8 ovarian 90.3% | OVCAR-5 ovarian 109% | OVCAR-4 ovarian 107% | SK-OV-3 ovarian 91.3% | IGROV1 ovarian 105% | OVCAR-3 ovarian 113% | HS 578T breast 102% | NCI/ADR-RES ovarian 96.1%

O=C(Nc1ccccc1)Oc1cccc2cccnc12
active: CCRF-CEM leukemia 7.23% | OVCAR-3 ovarian -19.4%
inactive: SK-MEL-2 melanoma 93.9% | EKVX NSCLC 82.2% | SN12C renal 94.9% | UO-31 renal 68.1% | TK-10 renal 104% | ACHN renal 84.7% | CAKI-1 renal 93.9% | A498 renal 119% | MOLT-4 leukemia 55.3% | SR leukemia 48.2% | RPMI-8226 leukemia 76.2% | OVCAR-8 ovarian 74.4% | OVCAR-5 ovarian 92.9% | OVCAR-4 ovarian 76.8% | SK-OV-3 ovarian 112% | IGROV1 ovarian 20.4% | HS 578T breast 116% | NCI/ADR-RES ovarian 78.5%

COc1cc(C(=O)/C=C/c2c(-c3cccs3)nc3sccn23)cc(OC)c1OC
active: SK-MEL-2 melanoma -3.21% | EKVX NSCLC 3.45% | SN12C renal 4.03% | TK-10 renal 3.46% | CAKI-1 renal -29% | A498 renal -26.3% | MOLT-4 leukemia -1.21% | RPMI-8226 leukemia -0.804% | OVCAR-8 ovarian 0.926% | OVCAR-5 ovarian 0.426% | OVCAR-4 ovarian -2.2% | SK-OV-3 ovarian -2.52% | IGROV1 ovarian 5.57% | OVCAR-3 ovarian -19.1% | HS 578T breast -9.28% | NCI/ADR-RES ovarian -29.7%
inactive: UO-31 renal 10.2% | ACHN renal 12.4% | CCRF-CEM leukemia 10.8% | SR leukemia 10.3%

O=[N+]([O-])c1cc2c(cc1Br)-c1ccccc1C2
inactive: SK-MEL-2 melanoma 101% | EKVX NSCLC 77.6% | SN12C renal 85.1% | UO-31 renal 70.5% | TK-10 renal 126% | ACHN renal 94.2% | CAKI-1 renal 76.4% | A498 renal 95.1% | CCRF-CEM leukemia 70.9% | MOLT-4 leukemia 88.8% | SR leukemia 82.7% | RPMI-8226 leukemia 80.7% | OVCAR-8 ovarian 97.3% | OVCAR-5 ovarian 124% | OVCAR-4 ovarian 48.5% | SK-OV-3 ovarian 90% | IGROV1 ovarian 87.1% | OVCAR-3 ovarian 102% | HS 578T breast 94% | NCI/ADR-RES ovarian 81.6%

O=C(NCc1cccnc1)c1ccc([N+](=O)[O-])o1
inactive: EKVX NSCLC 62.1% | ACHN renal 34.5% | CCRF-CEM leukemia 54.4% | MOLT-4 leukemia 65.8% | SR leukemia 23% | RPMI-8226 leukemia 52.8% | OVCAR-4 ovarian 63.9% | SK-OV-3 ovarian 32.3% | IGROV1 ovarian 33.7%
active: SK-MEL-2 melanoma -16.7% | SN12C renal -53.4% | UO-31 renal 2.12% | TK-10 renal -30.5% | CAKI-1 renal -3.61% | A498 renal 9.84% | OVCAR-8 ovarian 4.23% | OVCAR-5 ovarian -1.25% | OVCAR-3 ovarian -4.71% | HS 578T breast -9.03% | NCI/ADR-RES ovarian -29.1%

COc1cc(/C=C/C(=O)C(=Cc2ccc(F)c(F)c2)C(=O)/C=C/c2ccc(O)c(OC)c2)ccc1O
inactive: EKVX NSCLC 72.1% | SN12C renal 31.2% | UO-31 renal 53.2% | TK-10 renal 35.5% | ACHN renal 27.3% | CAKI-1 renal 95.6% | A498 renal 116% | MOLT-4 leukemia 12.2% | SR leukemia 18.2% | RPMI-8226 leukemia 19.9% | OVCAR-8 ovarian 11.1% | OVCAR-5 ovarian 115% | OVCAR-4 ovarian 39.3% | SK-OV-3 ovarian 94.4% | HS 578T breast 38.4% | NCI/ADR-RES ovarian 57.6%
active: SK-MEL-2 melanoma 6.91% | CCRF-CEM leukemia 9.98% | IGROV1 ovarian 5.44% | OVCAR-3 ovarian -11.9%

O=[N+]([O-])c1ccc(O)c2ncccc12
inactive: SK-MEL-2 melanoma 79.1% | EKVX NSCLC 39.8% | SN12C renal 35.9% | UO-31 renal 60.3% | TK-10 renal 83.2% | ACHN renal 51.8% | CAKI-1 renal 57% | A498 renal 96% | CCRF-CEM leukemia 25.5% | MOLT-4 leukemia 33.4% | SR leukemia 21.5% | RPMI-8226 leukemia 52.4% | OVCAR-8 ovarian 25.3% | OVCAR-5 ovarian 89.8% | OVCAR-4 ovarian 33.8% | SK-OV-3 ovarian 75.2% | IGROV1 ovarian 29.1% | OVCAR-3 ovarian 11.1% | HS 578T breast 74.2% | NCI/ADR-RES ovarian 22.9%

Cc1cc(=O)c2c(C)ccc(C)c2[nH]1
inactive: SK-MEL-2 melanoma 104% | EKVX NSCLC 102% | SN12C renal 101% | UO-31 renal 86.8% | TK-10 renal 108% | ACHN renal 102% | CAKI-1 renal 108% | A498 renal 108% | CCRF-CEM leukemia 102% | MOLT-4 leukemia 100% | SR leukemia 110% | RPMI-8226 leukemia 105% | OVCAR-8 ovarian 94.5% | OVCAR-5 ovarian 97.3% | OVCAR-4 ovarian 106% | SK-OV-3 ovarian 107% | IGROV1 ovarian 103% | OVCAR-3 ovarian 169% | HS 578T breast 108% | NCI/ADR-RES ovarian 100%

COc1cc(/C=C2\C(=O)Nc3ccccc32)cc(OC)c1O
inactive: SK-MEL-2 melanoma 50.4% | EKVX NSCLC 110% | SN12C renal 77% | UO-31 renal 60% | TK-10 renal 88.5% | ACHN renal 77% | CAKI-1 renal 37.7% | A498 renal 52.5% | CCRF-CEM leukemia 26.7% | RPMI-8226 leukemia 46.6% | OVCAR-8 ovarian 78.5% | OVCAR-5 ovarian 112% | OVCAR-4 ovarian 89.1% | SK-OV-3 ovarian 93.5% | IGROV1 ovarian 70.2% | OVCAR-3 ovarian 46.9% | HS 578T breast 18.4% | NCI/ADR-RES ovarian 19.1%
active: MOLT-4 leukemia 0.624% | SR leukemia -10.3%

Cc1ccc(S(=O)(=O)c2ccc3[nH]c(=O)[nH]c(=O)c3c2)cc1
inactive: SK-MEL-2 melanoma 100% | EKVX NSCLC 122% | SN12C renal 97.7% | UO-31 renal 96.1% | TK-10 renal 93.8% | ACHN renal 109% | CAKI-1 renal 97.1% | A498 renal 102% | CCRF-CEM leukemia 91.4% | MOLT-4 leukemia 94.6% | SR leukemia 82.3% | RPMI-8226 leukemia 95.6% | OVCAR-8 ovarian 95.2% | OVCAR-5 ovarian 107% | OVCAR-4 ovarian 97.9% | SK-OV-3 ovarian 97.2% | IGROV1 ovarian 104% | OVCAR-3 ovarian 110% | HS 578T breast 101% | NCI/ADR-RES ovarian 107%
